Unmarked numbers belong to inactive results. The rule behind the calls is not given here.
Experiment: inhibitors of hydroxyurea-induced Chk1 phosphorylation, primary screen, imaging, HeLa, phospho-Chk1 antibody, percent positive cells (AID 1186)
Settings: hydroxyurea-induced phospho-Chk1 immunofluorescence imaging, higher = more signal

**Q.** With `C=CCOC(=O)[C@@H]1[C@H]2C(=O)O[C@H](c3ccccc3)[C@H](c3ccccc3)N2[C@H](c2ccc(OCCOC(=O)[C@H]3C[C@H]4C(=O)N[C@@H](CCCCN(C)C)C(=O)N4[C@H]3c3cccc(OCCO)c3)cc2)[C@@]12C(=O)Nc1ccc(I)cc12` as the compound, how does the z-score read?
**A.** -0.426

**Q.** With `O=C1O[C@@H](c2ccccc2)[C@@H](c2ccccc2)N2[C@@H](c3ccccc3OCCO)[C@]3(C(=O)Nc4ccc(C#CCCO)cc43)[C@@H](C(=O)N3CCN(c4ncccn4)CC3)[C@H]12` as the compound, how does the z-score read?
**A.** -0.0995

**Q.** For `CC1CC/C=C\[C@H]2OC34C=CCN(C(C)C)C(=O)[C@H]3N(CCCCCO)C(=O)[C@@H]4C2C(=O)O1` (stereo partly specified), which z-score is on record?
**A.** 0.453

**Q.** For `CCOC(=O)C1=CC[C@@H](c2ccccc2C(F)(F)F)N(S(=O)(=O)c2ccc(C)cc2)C1`, which z-score is on record?
**A.** -0.155

**Q.** With `COC(=O)[C@@]1(Cc2ccccc2)[C@H]2c3cc(C(=O)N4CCCC4)n(Cc4ccsc4Br)c3C[C@H]2CN1C(=O)c1ccccc1` as the compound, how does the z-score read?
**A.** 0.17

**Q.** For `Cc1ccc(S[C@]2(C(=O)O)CC(=O)N(Cc3ccccc3Cl)[C@@H]2c2ccc(CO)cc2)cc1`, which z-score is on record?
**A.** -0.181

**Q.** For `C[C@]1(C(=O)O)c2ccccc2C(=O)N(Cc2ccccc2)[C@H]1c1ccc(CO)cc1`, which z-score is on record?
**A.** -0.107

**Q.** With `COCCCNC(=O)[C@@]1(Sc2ccc(C)cc2)CC(=O)N(C2Cc3ccccc3C2)[C@@H]1c1ccc(CO)cc1I` as the compound, how does the z-score read?
**A.** 0.542

**Q.** Which z-score does the source give for `CCOC(=O)C[C@H]1[C@H](OC(=O)c2ccc(-c3ccccc3)cc2)[C@@H](NC(=O)C2CCCCC2)c2cc(OCCCO)ccc2N1C(=O)c1ccccc1` here?
**A.** -0.0374

**Q.** For `CCCC=C(CCC)[C@@H](NP(=O)(c1ccccc1)c1ccccc1)c1ccc(C(F)(F)F)cc1`, which z-score is on record?
**A.** 0.272

**Q.** With `O=C1c2ccccc2[C@@]2(Cc3ccccc3N(C3CC3)C2=O)[C@H](c2ccc(CO)cc2)N1C1CCCCC1` as the compound, how does the z-score read?
**A.** 0.353

**Q.** With `[N-]=[N+]=NCc1ccccc1C[C@]1(C(=O)NCC(O)CO)N=C(c2ccc(OCCCO)cc2)O[C@H]1c1ccccc1CN=[N+]=[N-]` (stereo partly specified) as the compound, how does the z-score read?
**A.** 0.458

**Q.** For `C=C(C(=O)CC[C@H](OC(=O)c1cccnc1)c1ccc(CO)o1)C(C)C`, which z-score is on record?
**A.** 0.286

**Q.** Which z-score does the source give for `CC(C)N1CC=CC23O[C@@H]4C=CCOC(=O)[C@@H]4[C@H]2C(=O)N(C(C)CO)[C@@H]3C1=O` (stereo partly specified) here?
**A.** 0.113

**Q.** For `COc1cc2c(cc1OC)CN(C(=O)[C@@H]1[C@H]3C(=O)O[C@H](c4ccccc4)[C@H](c4ccccc4)N3[C@H](c3ccccc3OCCO)[C@@]13C(=O)Nc1ccc(C#CC4(O)CCCCCC4)cc13)CC2`, which z-score is on record?
**A.** -0.517

**Q.** With `COc1ccc(NN2C(C(O)c3ccccn3)C=CC3C(=O)N(C4CCCCC4)C(=O)C32)cc1` (stereo unspecified) as the compound, how does the z-score read?
**A.** -0.773

**Q.** For `O=C(O)[C@H]1C[C@H]2C(=O)N3CCC[C@H]3C(=O)N2[C@H]1c1cccc(OCCO)c1`, which z-score is on record?
**A.** -0.217

**Q.** Which z-score does the source give for `CCOC(=O)C[C@H]1[C@H](OC(=O)Cc2ccc3c(c2)OCO3)[C@@H](NC(=O)Cc2ccc(OC)cc2)c2cc(OCCCO)ccc2N1C(=O)c1ccccc1` here?
**A.** -0.543

**Q.** Which z-score does the source give for `O=c1cccc(-c2cccc(Cl)c2)o1` here?
**A.** 0.0366

**Q.** For `COC(=O)[C@@]1(Cc2ccccc2)[C@H]2c3cc(C(=O)N4CCCC4)[nH]c3C[C@H]2CN1C(=O)c1ccccc1`, which z-score is on record?
**A.** 1.1

**Q.** With `C=C(CCCC)/C(=C/C[C@@H](OC(C)=O)c1ccc(CO)o1)c1cc(C(=O)OC)ccc1OC` as the compound, how does the z-score read?
**A.** 0.19

**Q.** Which z-score does the source give for `CC(C)CN1C(=O)[C@@]2(Cc3ccccc31)c1ccccc1C(=O)N(Cc1ccccc1C(F)(F)F)[C@H]2c1ccc(CO)cc1` here?
**A.** -0.417

**Q.** With `CCOC(=O)C[C@H]1[C@H](OC(=O)Cc2ccc3c(c2)OCO3)[C@@H](NC(=O)C2CCCCC2)c2cc(OCCCO)ccc2N1C(=O)c1ccc2ccccc2n1` as the compound, how does the z-score read?
**A.** 0.404

**Q.** With `C[C@@H](OCc1ccccc1)C1NC(=O)[C@@]23C(=O)N[C@@H](Cc4ccccc4)C2[C@H](C)[C@@]2(C)O[C@H]2C3/C=C/C/C=C\CNC(=O)CNC1=O` (stereo partly specified) as the compound, how does the z-score read?
**A.** 0.631

**Q.** With `C=C(C(=O)CC[C@H](OC(C)=O)c1cccc(OCCO)c1)C(C)C` as the compound, how does the z-score read?
**A.** 0.885

**Q.** Which z-score does the source give for `CC=CC(O)C1C=CC2C(=O)N(c3ccccc3)C(=O)C2N1Nc1ccc([N+](=O)[O-])cc1` (stereo unspecified) here?
**A.** -0.263

**Q.** Which z-score does the source give for `CC(C)C(O)C1C=CC2C(=O)N(C)C(=O)C2N1Nc1ccccc1` (stereo unspecified) here?
**A.** 0.331

**Q.** For `O=C1c2ccccc2[C@](Cc2ccccc2I)(C(=O)NCc2ccccc2)[C@H](c2ccc(CO)cc2)N1C1CCCCC1`, which z-score is on record?
**A.** -0.353

**Q.** With `O=C1C2C=CC(C(O)c3cc(C(F)(F)F)cc(C(F)(F)F)c3)N(Nc3ccc([N+](=O)[O-])cc3)C2C(=O)N1c1ccccc1` (stereo unspecified) as the compound, how does the z-score read?
**A.** -0.198

**Q.** Which z-score does the source give for `CC(C)(C)OC(=O)CC[C@]1(C(=O)NCCN2CCOCC2)N=C(c2ccc(OCCCO)cc2)O[C@H]1c1ccccc1` here?
**A.** -0.103

**Q.** For `C=CC[C@@H](OC(=O)Nc1ccc(OC)cc1)c1ccc(OCCO)cc1`, which z-score is on record?
**A.** -0.867

**Q.** For `O=C1NC(=O)C2C1C=CC(C(O)c1ccc3c(c1)OCO3)N2Nc1ccccn1` (stereo unspecified), which z-score is on record?
**A.** 0.095

**Q.** Which z-score does the source give for `Cc1ccc(S[C@]2(C(=O)NC(C)C)CC(=O)N(C3Cc4ccccc4C3)[C@@H]2c2ccc(CO)cc2I)cc1` here?
**A.** 0.425

**Q.** With `COc1ccc([Si](C)(C)[C@H]2[C@H](CCO)O[C@@]3(C(=O)N(Cc4cccc(N5CCCCC5=O)c4)c4ccccc43)[C@@H]2C)cc1` as the compound, how does the z-score read?
**A.** -1.36

**Q.** With `COc1ccc([Si](C)(C)[C@H]2[C@H](CC(=O)N3Cc4ccccc4C[C@H]3CO)O[C@@]3(C(=O)N(Cc4cccc(N5CCCCC5=O)c4)c4ccccc43)[C@@H]2C)cc1` as the compound, how does the z-score read?
**A.** -0.507

**Q.** For `NC(=O)NCC#Cc1ccc2c(c1)[C@]1(C(=O)N2)[C@H](C(=O)Nc2nc3ccccc3s2)[C@H]2C(=O)O[C@H](c3ccccc3)[C@H](c3ccccc3)N2[C@@H]1c1ccc(O)cc1`, which z-score is on record?
**A.** 0.118
